Records with an inconclusive call do not appear. Activity calls are given as the source filed them.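 Rule for the calls, unless noted: active = percent response above 42, roughly 3 SD of non-fluorescent test compounds; inactive = the rest.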
Columns and labels:
[1] = yeast TOR pathway RPL19A-GFP modulators, primary screen, cell-based, S. cerevisiae, multiplex flow cytometry (AID 1862; in the data active = percent of DMSO control GFP below about 86%;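 note: lower values mimic rapamycin by blocking the RPL19A rise seen in DMSO cells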); settings: S. cerevisiae RPL19A-GFP strain, flow cytometry fluorescence, 3 h; at 10 µM; stronger effect = lower value
[2] = modulators of MEP2-GFP levels in yeast, primary screen, S. cerevisiae, multiplex flow cytometry (AID 1867;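 active = GFP response, as percent of the DMSO control, above the screen-wide mean plus 3 SD, about 139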;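 note: median GFP channel fluorescence of barcode-gated MEP2-GFP cells measured by flow cytometry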); settings: S. cerevisiae MEP2-GFP strain, 3 h, at 10 µM, stronger effect = higher value, 100% means same as DMSO wells
[3] = modulators of CIT2-GFP expression in yeast, primary screen, S. cerevisiae, GFP fusion, multiplex flow cytometry (AID 1870;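 active = percent response above a set limit, the screen-wide mean plus 3 SD, cut at about 130% in these data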;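 note: barcoded CIT2-GFP strain pooled with four other GFP strains with rapamycin as positive control; median GFP fluorescence per well over plate mean of DMSO wells so 100% = DMSO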); settings: 3 h, at 10 µM, stronger effect = higher value
[4] = modulators of LAP4-GFP expression in yeast, primary screen, S. cerevisiae, multiplex flow cytometry (AID 1873;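 active = GFP signal, as percent of the solvent control, above the screen mean plus 3 SD, about 149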); settings: 3 h, at 10 µM, stronger effect = higher value
[5] = modulators of AGP1-GFP expression in yeast TOR pathway, primary screen, cell-based, multiplex flow cytometry, S. cerevisiae (AID 1887;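 active = GFP signal above the screen-wide mean plus 3 SD, that is over about 124.5% of the solvent control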;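 note: AGP1-GFP fusion strain of S. cerevisiae within a five-strain barcoded multiplex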); settings: 3 h, at 10 µM, stronger effect = higher value
[6] = inhibitors of CD8+ T cell-vesicle binding, pilot screen, LFA-1/ICAM-1 modulator project, MLPCN validation set, flow cytometry (AID 2523;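 active = response below a set limit, under 55% cells CD8-positive and vesicle-bound, and CD8 cells' 90th-percentile brightness under 279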;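 for vesicle binding response: mean PE anti-B7-1 fluorescence of CD8+ cells relative to row control; 100% = QL9-loaded vesicles with DMSO vehicle in the same plate row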); settings: 2C mouse CD8+ T cells, at 7 µM, stronger effect = lower value; double positive events: measured here: CD8+/vesicle+ event percentage
[7] = target: Integrin beta-1 (Homo sapiens) + Integrin alpha-4 (Homo sapiens) (UniProt P13612+P05556); assay: inhibition of HUTS-21 binding to VLA-4, pilot screen, VLA-4 allosteric modulator project, U937 cells, HUTS-21 mAb, flow cytometry, validation set (AID 2674;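 active = inhibition above 50%, about 3 SD of the validation set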;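 note: antibody binding induced by the VLA-4 ligand LDV present at three times its Kd; 0% = LDV ligand with antibody and no compound and 100% = antibody without LDV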); settings: HUTS-21 LIBS mAb binding, at 6.7 µM, stronger effect = higher value, binding induced by LDV ligand
[8] = superoxide lowering in aged yeast cells, pilot screen, validation compound set (AID 2706;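 active = superoxide response below 65% of plate, a cut near 3 SD across the whole screen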;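 note: yeast exposed to compound for one week at 30 degrees C before staining; 100% = mean of all compound wells on the same plate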); settings: S. cerevisiae aging, superoxide DHE fluorescence; at 10 µM; stronger effect = lower value
[9] = target: Beta-adrenergic receptor kinase 1 (Homo sapiens) (UniProt P25098); assay: GRK2 binders displacing RNA aptamer, biochemical, validation, human GRK2, bead flow cytometry (AID 488806;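 active = aptamer binding inhibition above 30%, about 3 SD of noise from non-fluorescent compounds; inactive = inhibition at or below 30%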); settings: bead-bound GRK2, FAM-aptamer displacement, at 10 µM, stronger effect = higher value
[10] = target: Beta-2 adrenergic receptor (Homo sapiens) (UniProt P07550); assay: beta2AR agonists driving receptor internalization, pilot screen, cell-based, FAP fluorogen, flow cytometry, validation set (AID 504459); settings: Am2.2-beta2AR cells, FAP surface receptor flow cytometry; at 10 µM; stronger effect = higher value;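 note: agonist-driven loss of surface beta2AR via internalization measured by FAP dye flow cytometry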
[11] = target: AP-2 complex subunit beta (Homo sapiens) (UniProt P63010); assay: inhibitors of arrestin peptide binding to AP2, pilot screen, biochemical, validation set, GST-AP2 beads, flow cytometry (AID 504541;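 active = inhibition above 54%, about 3 SD of non-fluorescent compounds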;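 note: AP2 carries R879A mutation and is captured from E. coli lysate; bead-bound FITC arrestin peptide fluorescence measuring arrestin peptide binding to AP2; 0% = DMSO wells and 100% = excess unlabeled arrestin peptide control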); settings: FITC arrestin peptide, at 10 µM, stronger effect = higher value, AP2 beta2 appendage fragment, R879A mutant
[12] = yeast V-ATPase proton transport modulators, S. cerevisiae, pHLuorin, HTS validation (AID 504600; in the data active = response above about 15%;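 note: plate controls were DMSO for no effect and reference compound for full effect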); settings: S. cerevisiae pHLuorin cytosolic pH, at 10 µM, stronger effect = higher value
[13] = test system: anti-desmoglein-3 scFv antibody binding to human DSG3; assay: inhibitors of anti-DSG3 scFv binding to DSG3, pilot screen, biochemical, validation compound set, bead-based, flow cytometry (AID 588368;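 active = binding below the plate cutoff, the plate median minus 3 SD, with a reading above zero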;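 note: signal is the median channel fluorescence of bead-bound GFP antibody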); settings: Protein G beads, DSG3-Fc, scFv-GFP binding, at 10 µM, stronger effect = lower value
[14] = inhibitors of fungal efflux pumps CDR1, CDR2, MDR1, pilot screen, validation compound set, multiplex, phenotypic (AID 588506;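 active = efflux inhibition above 0.42, the validation set average plus 4 SD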;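 note: Nile Red retained in cells so higher fluorescence means more efflux inhibition; 0 = negative control wells and 1 = enniatin B 25 µM full block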); settings: S. cerevisiae pump-expressing triplex, Nile Red efflux flow cytometry; at 10 µM; stronger effect = higher value; the pumps come from Candida albicans
[15] = target: ATP-binding cassette sub-family B member 6 (Homo sapiens) (UniProt Q9NP58); assay: ABCB6 transporter inhibitors, pilot screen, K562-ABCB6 cells, flow cytometry, validation set (AID 588550;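 active = inhibition above the screen-wide mean plus 3 SD, about 51%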;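 note: 0% = DMSO wells and 100% = benzethonium chloride 70 µM positive control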); settings: K562-ABCB6 porphyrin accumulation, 1 h, at 10 µM, stronger effect = higher value
[16] = promoters of myeloid differentiation in arrested cells, primary screen, cell-based, GFP/MAC1 double positive, flow cytometry, validation set (AID 588685;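 active = differentiation response of at least 50%, scaled between solvent and reference control, from cells with both markers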;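 note: compound exposure lasts four days before antibody staining and flow analysis; 0% = DMSO wells and 100% = 5 µM fulvestrant positive control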); settings: ER-HoxA9 marrow cells, stronger effect = higher value, normalized: vehicle 0, fulvestrant 100

Sequence of Beta-2 adrenergic receptor (Homo sapiens) (P07550 whole entry, looked up): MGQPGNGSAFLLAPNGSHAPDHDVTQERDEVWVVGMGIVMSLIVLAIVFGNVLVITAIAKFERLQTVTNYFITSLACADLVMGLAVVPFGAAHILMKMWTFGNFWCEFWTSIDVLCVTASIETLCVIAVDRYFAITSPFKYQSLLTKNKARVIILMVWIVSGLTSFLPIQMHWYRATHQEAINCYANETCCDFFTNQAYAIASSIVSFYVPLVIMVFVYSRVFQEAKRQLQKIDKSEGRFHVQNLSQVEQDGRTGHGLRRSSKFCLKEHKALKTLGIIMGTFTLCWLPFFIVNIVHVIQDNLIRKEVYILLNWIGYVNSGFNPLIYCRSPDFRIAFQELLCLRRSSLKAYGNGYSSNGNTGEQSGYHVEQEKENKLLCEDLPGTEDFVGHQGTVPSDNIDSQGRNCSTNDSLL
Sequence of ATP-binding cassette sub-family B member 6 (Homo sapiens) (Q9NP58 whole entry, looked up): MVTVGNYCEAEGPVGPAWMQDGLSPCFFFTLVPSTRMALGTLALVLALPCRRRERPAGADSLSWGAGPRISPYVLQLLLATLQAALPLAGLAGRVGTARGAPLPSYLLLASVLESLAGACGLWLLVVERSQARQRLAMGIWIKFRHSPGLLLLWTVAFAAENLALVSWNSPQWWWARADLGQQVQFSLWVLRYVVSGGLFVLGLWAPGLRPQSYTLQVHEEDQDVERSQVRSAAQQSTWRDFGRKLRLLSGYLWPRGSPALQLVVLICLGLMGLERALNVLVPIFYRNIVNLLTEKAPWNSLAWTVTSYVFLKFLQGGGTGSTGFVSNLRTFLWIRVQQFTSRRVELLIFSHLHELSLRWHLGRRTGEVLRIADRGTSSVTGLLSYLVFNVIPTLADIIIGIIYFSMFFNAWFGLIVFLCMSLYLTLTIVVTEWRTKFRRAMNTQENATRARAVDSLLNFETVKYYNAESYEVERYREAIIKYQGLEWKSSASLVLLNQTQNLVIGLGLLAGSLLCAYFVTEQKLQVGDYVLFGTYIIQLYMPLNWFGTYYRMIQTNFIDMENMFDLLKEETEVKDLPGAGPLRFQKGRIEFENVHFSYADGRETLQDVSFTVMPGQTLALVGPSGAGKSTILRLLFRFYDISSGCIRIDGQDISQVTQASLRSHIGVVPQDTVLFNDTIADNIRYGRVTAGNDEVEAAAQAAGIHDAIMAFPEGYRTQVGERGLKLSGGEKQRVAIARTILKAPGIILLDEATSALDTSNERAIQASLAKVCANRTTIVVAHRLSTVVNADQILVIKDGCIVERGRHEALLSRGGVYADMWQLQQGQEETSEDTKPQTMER
Sequence of Beta-adrenergic receptor kinase 1 (Homo sapiens) (P25098 whole entry, looked up): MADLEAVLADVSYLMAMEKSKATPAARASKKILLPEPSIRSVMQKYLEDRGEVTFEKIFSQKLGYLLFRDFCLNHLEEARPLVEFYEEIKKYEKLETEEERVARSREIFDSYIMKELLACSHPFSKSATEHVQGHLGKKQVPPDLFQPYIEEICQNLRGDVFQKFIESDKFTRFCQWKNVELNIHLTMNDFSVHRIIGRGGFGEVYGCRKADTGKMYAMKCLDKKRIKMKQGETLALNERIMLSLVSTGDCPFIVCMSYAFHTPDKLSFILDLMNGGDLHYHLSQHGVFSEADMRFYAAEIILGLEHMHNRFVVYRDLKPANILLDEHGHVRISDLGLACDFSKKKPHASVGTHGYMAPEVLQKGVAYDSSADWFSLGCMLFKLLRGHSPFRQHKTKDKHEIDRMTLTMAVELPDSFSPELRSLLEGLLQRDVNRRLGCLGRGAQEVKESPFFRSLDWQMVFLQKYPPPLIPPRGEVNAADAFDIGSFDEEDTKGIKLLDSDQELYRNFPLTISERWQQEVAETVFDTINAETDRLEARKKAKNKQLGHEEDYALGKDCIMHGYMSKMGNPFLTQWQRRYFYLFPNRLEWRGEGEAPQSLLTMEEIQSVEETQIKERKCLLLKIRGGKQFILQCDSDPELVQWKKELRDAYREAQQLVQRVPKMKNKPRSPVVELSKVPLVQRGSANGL
Sequence of AP-2 complex subunit beta (Homo sapiens) (P63010 whole entry, looked up, the tested form may be a part, one chain of several): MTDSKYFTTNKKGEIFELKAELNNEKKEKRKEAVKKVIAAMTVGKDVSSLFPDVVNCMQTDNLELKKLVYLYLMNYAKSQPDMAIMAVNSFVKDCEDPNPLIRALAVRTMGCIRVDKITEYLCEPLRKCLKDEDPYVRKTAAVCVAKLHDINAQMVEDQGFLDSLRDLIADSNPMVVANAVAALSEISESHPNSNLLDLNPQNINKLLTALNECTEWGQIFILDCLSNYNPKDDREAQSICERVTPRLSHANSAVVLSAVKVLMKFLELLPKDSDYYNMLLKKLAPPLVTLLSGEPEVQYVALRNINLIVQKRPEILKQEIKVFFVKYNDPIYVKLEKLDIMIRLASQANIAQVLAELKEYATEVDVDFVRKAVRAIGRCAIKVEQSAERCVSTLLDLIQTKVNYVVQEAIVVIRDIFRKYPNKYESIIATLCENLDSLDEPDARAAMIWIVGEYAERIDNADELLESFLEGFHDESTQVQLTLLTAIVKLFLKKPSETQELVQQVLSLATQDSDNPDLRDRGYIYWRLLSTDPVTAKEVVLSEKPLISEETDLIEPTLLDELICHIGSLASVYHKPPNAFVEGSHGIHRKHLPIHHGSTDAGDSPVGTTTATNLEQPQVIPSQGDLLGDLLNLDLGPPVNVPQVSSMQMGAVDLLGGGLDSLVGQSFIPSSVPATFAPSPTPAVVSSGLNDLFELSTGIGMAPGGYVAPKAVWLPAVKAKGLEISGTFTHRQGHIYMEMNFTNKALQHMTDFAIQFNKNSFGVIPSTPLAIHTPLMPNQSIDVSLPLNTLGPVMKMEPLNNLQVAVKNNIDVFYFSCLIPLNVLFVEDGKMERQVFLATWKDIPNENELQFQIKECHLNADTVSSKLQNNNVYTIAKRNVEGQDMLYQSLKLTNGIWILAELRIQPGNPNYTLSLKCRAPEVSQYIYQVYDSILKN
Sequence of Integrin beta-1 (Homo sapiens) + Integrin alpha-4 (Homo sapiens) (P05556 whole entry, looked up): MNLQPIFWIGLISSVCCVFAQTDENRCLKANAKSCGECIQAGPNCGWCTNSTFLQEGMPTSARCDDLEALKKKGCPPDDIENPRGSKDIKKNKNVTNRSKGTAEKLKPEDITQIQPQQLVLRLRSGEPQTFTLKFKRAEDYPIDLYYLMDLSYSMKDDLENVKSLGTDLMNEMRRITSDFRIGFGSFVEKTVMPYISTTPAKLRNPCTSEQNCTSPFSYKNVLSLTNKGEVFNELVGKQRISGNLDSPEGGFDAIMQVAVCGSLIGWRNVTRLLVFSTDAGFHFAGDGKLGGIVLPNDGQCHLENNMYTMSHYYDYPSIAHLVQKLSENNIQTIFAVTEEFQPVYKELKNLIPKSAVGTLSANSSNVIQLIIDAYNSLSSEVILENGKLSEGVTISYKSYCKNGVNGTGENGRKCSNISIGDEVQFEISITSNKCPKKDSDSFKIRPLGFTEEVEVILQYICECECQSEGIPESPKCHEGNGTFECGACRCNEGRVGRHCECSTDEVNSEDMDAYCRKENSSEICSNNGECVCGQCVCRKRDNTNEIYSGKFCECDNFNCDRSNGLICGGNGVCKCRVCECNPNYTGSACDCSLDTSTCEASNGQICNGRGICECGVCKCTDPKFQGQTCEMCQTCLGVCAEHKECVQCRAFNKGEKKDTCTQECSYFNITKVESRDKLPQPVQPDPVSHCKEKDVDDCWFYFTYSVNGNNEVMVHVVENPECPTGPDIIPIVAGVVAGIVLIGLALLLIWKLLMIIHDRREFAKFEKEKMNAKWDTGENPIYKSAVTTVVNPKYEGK
Sequence of Integrin beta-1 (Homo sapiens) + Integrin alpha-4 (Homo sapiens) (P13612 whole entry, looked up): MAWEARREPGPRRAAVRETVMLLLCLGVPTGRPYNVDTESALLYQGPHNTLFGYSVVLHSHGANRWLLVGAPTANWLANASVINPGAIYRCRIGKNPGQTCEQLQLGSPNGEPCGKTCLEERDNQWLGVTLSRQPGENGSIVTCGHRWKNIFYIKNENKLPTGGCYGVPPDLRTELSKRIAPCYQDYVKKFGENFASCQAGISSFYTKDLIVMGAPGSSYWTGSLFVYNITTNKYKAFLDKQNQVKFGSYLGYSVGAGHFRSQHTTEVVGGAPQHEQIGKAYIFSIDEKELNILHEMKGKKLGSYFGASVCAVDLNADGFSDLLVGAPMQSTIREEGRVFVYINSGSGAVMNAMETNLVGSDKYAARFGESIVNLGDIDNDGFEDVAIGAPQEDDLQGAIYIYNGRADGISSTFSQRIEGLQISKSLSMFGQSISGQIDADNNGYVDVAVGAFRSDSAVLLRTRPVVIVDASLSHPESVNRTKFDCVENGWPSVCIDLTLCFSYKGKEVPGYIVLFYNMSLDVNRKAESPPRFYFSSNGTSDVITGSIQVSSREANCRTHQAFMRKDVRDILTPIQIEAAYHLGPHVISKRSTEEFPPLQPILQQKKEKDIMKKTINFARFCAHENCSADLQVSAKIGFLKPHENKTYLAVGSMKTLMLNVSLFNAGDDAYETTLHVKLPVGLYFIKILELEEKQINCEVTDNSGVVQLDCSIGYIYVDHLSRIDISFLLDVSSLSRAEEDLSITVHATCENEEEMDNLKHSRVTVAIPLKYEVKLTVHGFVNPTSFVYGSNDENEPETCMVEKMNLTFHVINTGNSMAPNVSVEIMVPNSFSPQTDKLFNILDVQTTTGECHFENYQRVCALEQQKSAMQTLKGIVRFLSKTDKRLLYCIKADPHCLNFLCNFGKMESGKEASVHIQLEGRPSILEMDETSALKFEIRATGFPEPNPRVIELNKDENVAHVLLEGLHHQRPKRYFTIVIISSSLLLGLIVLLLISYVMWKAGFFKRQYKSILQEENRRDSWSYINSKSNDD

c1coc(-c2nnc3n2C2(CCCC2)Cc2ccccc2-3)c1
inactive: percent of DMSO control GFP [1] 94.2% | GFP response vs DMSO [2] 114% | percent response of DMSO control [3] 97.9% | GFP response vs DMSO [4] 82.5% | GFP response, % of DMSO [5] 91.5% | vesicle binding response [6] 279% | inhibition [7] 25.9% | superoxide response (% of plate) [8] 91.6% | aptamer binding inhibition [9] 4% | response [10] -2% | inhibition [11] -13.2% | response [12] 0.46% | binding (% of control) [13] 109% | efflux inhibition (fraction of control) [14] -0.6 | inhibition [15] 14% | differentiation response [16] 3.28%
73.1%: double positive events [6]

CCC(NC(C)C)C(O)c1ccc(O)c(O)c1 (stereo not drawn)
active: response [10] 46%
inactive: percent of DMSO control GFP [1] 103% | GFP response vs DMSO [2] 102% | percent response of DMSO control [3] 100% | GFP response vs DMSO [4] 104% | GFP response, % of DMSO [5] 112% | vesicle binding response [6] 170% | inhibition [7] -11.3% | superoxide response (% of plate) [8] 86.8% | aptamer binding inhibition [9] 4% | inhibition [11] -1.15% | response [12] 0.42% | binding (% of control) [13] 105% | efflux inhibition (fraction of control) [14] -0.04 | inhibition [15] 2% | differentiation response [16] -0.06%
60.7%: double positive events [6]

O=C(O)c1ccc(-c2ccc(O)c(F)c2)cc1
60%: double positive events [6]
inactive: percent of DMSO control GFP [1] 105% | GFP response vs DMSO [2] 105% | percent response of DMSO control [3] 111% | GFP response vs DMSO [4] 98% | GFP response, % of DMSO [5] 102% | vesicle binding response [6] 4700% | inhibition [7] -1.49% | superoxide response (% of plate) [8] 96.3% | aptamer binding inhibition [9] -2% | response [10] -5.66% | inhibition [11] -6.99% | response [12] 3.09% | binding (% of control) [13] 97.9% | efflux inhibition (fraction of control) [14] -0.17 | inhibition [15] -1% | differentiation response [16] -6.6%

Cc1ccc2c(c1C)NC(C(=O)O)C1CC=CC21 (stereo not drawn)
inactive: percent of DMSO control GFP [1] 102% | GFP response vs DMSO [2] 97.4% | percent response of DMSO control [3] 105% | GFP response vs DMSO [4] 73.5% | GFP response, % of DMSO [5] 88.5% | vesicle binding response [6] 121% | inhibition [7] -70% | superoxide response (% of plate) [8] 101% | inhibition [11] 11% | response [12] 2.2% | binding (% of control) [13] 96.8% | efflux inhibition (fraction of control) [14] 0.15 | inhibition [15] -4% | differentiation response [16] -4%
60.4%: double positive events [6]
active: aptamer binding inhibition [9] 34% | response [10] 62.2%

COc1cccc(CC(=O)NCC2COc3ccccc3O2)c1OC (stereo not drawn)
inactive: percent of DMSO control GFP [1] 103% | GFP response vs DMSO [2] 105% | percent response of DMSO control [3] 101% | GFP response vs DMSO [4] 102% | GFP response, % of DMSO [5] 106% | vesicle binding response [6] 230% | inhibition [7] 6.95% | superoxide response (% of plate) [8] 92.8% | aptamer binding inhibition [9] 2% | response [10] 3.04% | inhibition [11] -3.19% | response [12] -3.58% | binding (% of control) [13] 103% | efflux inhibition (fraction of control) [14] -0.1 | differentiation response [16] -6.03%
60.9%: double positive events [6]
active: inhibition [15] 63%

Cc1ccc2c(c1)C(O)(C1COC(C)(C)CC1=O)C(=O)N2C (stereo not drawn)
inactive: percent of DMSO control GFP [1] 107% | GFP response vs DMSO [2] 105% | percent response of DMSO control [3] 104% | GFP response vs DMSO [4] 99.1% | GFP response, % of DMSO [5] 98.8% | vesicle binding response [6] 214% | inhibition [7] 12.3% | superoxide response (% of plate) [8] 103% | aptamer binding inhibition [9] 2% | response [10] -0.64% | inhibition [11] -0.06% | response [12] -9.91% | binding (% of control) [13] 102% | efflux inhibition (fraction of control) [14] 0.05 | inhibition [15] 12% | differentiation response [16] 23.2%
59.3%: double positive events [6]

COc1ccc(-c2c[n+](CC(=O)OC3CC(C)CCC3C(C)C)c3n2CCC3)cc1 (stereo not drawn)
57.8%: double positive events [6]
inactive: percent of DMSO control GFP [1] 99.5% | GFP response vs DMSO [2] 105% | percent response of DMSO control [3] 102% | GFP response vs DMSO [4] 97% | GFP response, % of DMSO [5] 98.6% | vesicle binding response [6] 42.8% | inhibition [7] 5.61% | superoxide response (% of plate) [8] 97.3% | aptamer binding inhibition [9] -6% | response [10] -0.25% | inhibition [11] -5.29% | response [12] 8.78% | binding (% of control) [13] 108% | efflux inhibition (fraction of control) [14] 0.28 | inhibition [15] 6% | differentiation response [16] -3.11%

C[C@]12CC[C@@H]3c4ccc(O)cc4CC[C@H]3[C@@H]1C[C@@H](O)[C@@H]2O[C@@H]1O[C@H](C(=O)O)[C@@H](O)[C@H](O)[C@H]1O
61.7%: double positive events [6]
inactive: percent of DMSO control GFP [1] 90.6% | GFP response vs DMSO [2] 113% | percent response of DMSO control [3] 108% | GFP response vs DMSO [4] 77% | GFP response, % of DMSO [5] 104% | vesicle binding response [6] 249% | inhibition [7] -10% | superoxide response (% of plate) [8] 109% | aptamer binding inhibition [9] 4% | response [10] -7.17% | inhibition [11] -6.28% | response [12] -6.58% | binding (% of control) [13] 105% | efflux inhibition (fraction of control) [14] 0.12 | inhibition [15] 8% | differentiation response [16] -4.91%

C[C@H]1O[C@@H](O[C@H]2[C@@H](O)C[C@H](O[C@H]3[C@@H](O)C[C@H](O[C@H]4CC[C@@]5(C)[C@H](CC[C@@H]6[C@@H]5C[C@@H](O)[C@]5(C)[C@@H](C7=CC(=O)OC7)CC[C@]65O)C4)O[C@@H]3C)O[C@@H]2C)C[C@H](O)[C@@H]1O
inactive: percent of DMSO control GFP [1] 100% | GFP response vs DMSO [2] 105% | percent response of DMSO control [3] 95.5% | GFP response vs DMSO [4] 93.7% | GFP response, % of DMSO [5] 93.7% | vesicle binding response [6] 151% | inhibition [7] 11% | superoxide response (% of plate) [8] 90.7% | aptamer binding inhibition [9] -2% | response [10] 12.4% | inhibition [11] -11.4% | response [12] 1.64% | binding (% of control) [13] 103% | efflux inhibition (fraction of control) [14] -0.07 | inhibition [15] -10% | differentiation response [16] 5.67%
62.7%: double positive events [6]
